From PubChem BioAssay (NCATS) come the findings set out here.

Results filed as inconclusive are left out. The source made the active and inactive calls. Calls follow the shape of the dose curve; as a rule, active = well fitted inhibition curve with a large enough effect; inconclusive = small, poorly fitted or top-dose-only effect; inactive = flat fitted curve, though single readings scatter. Numbered stars: 1 amine (or outer) side, 2 acyl side, 3 side chain; on linkers, the order of the positions; unused ones are H or OH. Square brackets hold non-standard residues; d marks the D form. Peptide text beside a SMILES is read from it. * marks the point of attachment. ξ: configuration not given here. X4 = O=C(C1CC2(c3ccc(O)cc3)c3ccccc3NC2N1[*:1])[*:2]; ξW = NC(Cc1c[nH]c2ccccc12)C(=O)O; ξY = NC(Cc1ccc(O)cc1)C(=O)O; Octanoyl = CCCCCCCC(=O)*
% is scaled to controls: 0 for no effect and ±100 for the full control effect; potency is read from the fitted curve at half-maximal effect.

A short description of the experiment: qHTS assay for small molecule disruptors of mitochondrial membrane potential screened against the NCATS CANVASS Library (AID 1347389). Also: nearly all actives have a fitted effect of over 60% in size. The note with it: HepG2 mitochondrial membrane potential, m-MPI red/green ratio, 1.5 h; series mostly up to 46.1 µM; activity change, negative = depolarization: at the top concentration. The source says:
Natural products and their derivatives continue to be wellsprings of nascent therapeutic potential. However, many laboratories have limited resources for biological evaluation, leaving their previously isolated or synthesized compounds largely or completely untested. To address this issue, the Canvass library of natural products was assembled (https://tripod.nih.gov/canvass), in collaboration with academic and industry researchers, for quantitative high-throughput screening (qHTS) across a diverse set of cell-based and biochemical assays. The pure (>85% purity by liquid chromatography/mass spectrometry [LC/MS]) Canvass library of 346 natural products were submitted by 45 academic laboratories and companies around the world. We collected pure natural products to circumvent deconvolution and structure elucidation due to time and resource limitations. The library was formatted into 1536-well plates and evaluated in 50 qHTS (in an 11-pnt concentration series) bioassays with broad scope of disease-relevant mechanisms. The resulting data set from 50 different assays was then systematically analyzed to identify overall trends and specific natural products with interesting biological activities. Reported herein are the results of each individual qHTS and their corresponding assay protocol. In healthy cells, the mitochondria are polarized and mitochondrial-membrane potential indicator (m-MPI) accumulates in the mitochondria as red fluorescent aggregates (emission at 590 nm). As the mitochondrial membrane depolarizes, m-MPI red-colored J-aggregates are converted to green fluorescent monomers (emission at 535 nm) and released from mitochondria into the cytosol. In response to mitochondrial depolarization, the red-to-green fluorescence ratio decreases. National Center for Advancing Translational Sciences (NCATS), Rockville, MD National Institute of Health (NIH), Bethesda, Maryland
Mitochondrial membrane potential protocol: 2,000 HepG2 cells in 5 uL/well were dispensed into black, clear-bottom 1536-well plates using a Multidrop Combi (Thermo Scientific) dispenser. The assay plates were incubated overnight at 37C to allow cells to attach to the wells, followed by the transfer of 23 nL compound or DMSO vehicle by a pin tool (Kalypsys). The plates were incubated for 1 hr at 37C and 5% CO2, followed by the addition of 5 uL of 2X Mito-MPS dye (BD Biosciences) into each well using Flying Reagent Dispenser (Aurora Discovery) and then following 30 min incubation at 37C. Fluorescence intensity (490nm excitation and 535nm emission for monomers; and 540nm excitation and 590nm emissions for aggregates) was measured using an Envision plate reader.
With `C[C@@]12C[C@@H](C[C@H]3C(=O)O[C@@H](c4ccoc4)[C@H](OC(=O)c4ccccc4)[C@@H]31)OC2=O`, the “activity change, negative = depolarization” value (“activity change” below) is 8.06% (inactive).
Regarding `CO[C@@H]1C[C@@H](C[C@H]2CC[C@H](C)[C@H]([C@@H](C)C(=O)O)O2)O[C@]2(O[C@](C)([C@H]3CC[C@@](C)([C@@H]4O[C@@H]([C@H]5O[C@](C)(O)[C@H](C)C[C@@H]5C)C[C@@H]4C)O3)C[C@H]2C)[C@@H]1C`, the Potency was 18.6 µM (active).
Take `C[C@@]12CCC[C@@](C)(C(=O)O)[C@H]1CC[C@]13C[C@H]4C[C@H](O[C@@]4(C)C1)[C@H]32`: the “activity change” value is -25.3% (inactive).
`CCC[C@@H](C)/C=C(\C)[C@H](O)[C@H](C)/C=C/CC[C@@H](O)[C@H](C)[C@H](O)[C@H](C)[C@H](O)[C@H](C)[C@H]1O[C@H]([C@H](C)C(=O)O)CC[C@@H]1C`: the Potency was 20.9 µM (active).
On to `C=C[C@]1(C)CC[C@@H]([C@H](C)C(=O)/C=C/C(C)C)O1`, for which the “activity change” value was -6.21% (inactive).
As to `O=c1cc(-c2ccc(O)cc2)oc2c([C@@H]3OC(CO)[C@H](O)[C@@H](O)[C@H]3O)c(O)cc(O)c12` (stereo not given in full), the “activity change” value was -2.6% (inactive).
Take `CC1=CC2=C[C@H](C)C[C@@]23OC(=C(C)C3=O)CC(C)(C)/C=C/C1=O`: the Potency was 5.24 µM (active).
On to `C=C(C)[C@@H]1CC[C@]2(C)CC[C@]3(C)[C@H](CC[C@@H]4[C@@]5(C)CC[C@H](O)C(C)(C)[C@@H]5CC[C@]43C)[C@@H]12`, for which the Potency result was “inactive”.
Take `CN1CC[C@]2(c3cccc4c3N[C@@H]3N(C)CC[C@]43[C@@]34CCN(C)[C@@H]3Nc3c([C@]56CCN(C)[C@H]5Nc5ccccc56)cccc34)c3ccccc3N[C@H]12`: the “activity change” value is 10% (inactive).
Turning to `C/C=C/c1cc(OC)c2c(c1)[C@@H](C)[C@H](c1ccc(O)c(OC)c1)O2`, the “activity change” value is -8.19% (inactive).
Same read-out and setting: the figure for `CC1C(=O)C23CCC1C[C@]21O[C@@H]2C(C)(C)C=CC(=O)[C@@]23COC1=O` (stereo not given in full) is -4.73% (inactive); for `C[C@@]12CCC[C@@](C)(C(=O)O)[C@H]1C[C@@H](O)[C@]13C[C@H]4C[C@H](O[C@@]4(C)C1)[C@@H]23` it is 1.55% (inactive).
Turning to `COc1cc(O)c2c3c(c(O)cc(C)c13)C(=O)OC2`, the Potency is 18.6 µM (active).
As for `C[C@@H]1O[C@@H](Oc2c(-c3ccc(O)cc3)oc3cc(O)cc(O)c3c2=O)[C@H](O)[C@H](O)[C@H]1O`, the “activity change” value was -8.24% (inactive).
In the case of `O=C(O)[C@@]12CO[C@@]3(O)C4CCN(CC[C@H]31)[C@H]4c1c2[nH]c2ccccc12`, the “activity change” value is -10.2% (inactive).
On the same count and under the same terms, then `CC1(C)[C@H](Br)CC[C@]23C[C@]4(C)C(=O)CC12C[C@H]34`, with -31.1% (inactive).
Still for that read-out and setting: the figure for `C[C@@H]1O[C@@H](O[C@@H]2[C@@H](O)[C@H](O[C@@H]3[C@@H](O)[C@@H](O)C(O[C@H]4[C@H](OC(=O)[C@]56CCC(C)(C)C[C@H]5C5=CCC7[C@@]8(C)C[C@H](O)[C@H](O[C@@H]9C[C@H](CO)[C@@H](O)[C@H](O)[C@H]9O)[C@@](C)(CO)C8[C@H](O)C[C@@]7(C)[C@]5(C)CC6)OC[C@H](O)[C@@H]4O)O[C@H]3C)OC[C@H]2O)[C@H](O)[C@H](O)[C@H]1O` (stereo not given in full) is -2.07% [at 27.5 µM] (inactive); for `C[C@@H]1C(=O)[C@]23CC[C@H]1C[C@]21O[C@H]2C(C)(C)C=CC(=O)[C@]23COC1=O` it is -4.8% (inactive).
As for `COc1ccc([C@@H]2c3cc(OC)c(OC)cc3C(=O)C(C)C2C)cc1OC` (stereo not given in full), the “activity change” value is -5.79% (inactive).
On the same count and under the same terms, the figure for `CCCCCCCC(=O)N[C@@H](CC(C)C)C(=O)N[C@H](C=O)CCC(=O)O` (Octanoyl-Leu-Glu-aldehyde) is 1.36% (inactive).
The same measure, in the same setting: the figure for `O=C(O)Cc1c[nH]c2ccccc12` is -8.02% (inactive); for `C/C(=C\[C@H](C)C(=O)CCCC1CC(=O)NC(=O)C1)C(O)[C@@H](C)[C@H](O)C/C=C/CC/C=C/C(=O)O` (stereo not given in full) it is 8.17% (inactive).
Still for that read-out and setting: then `C/C=C1/CC[C@@H]2c3[nH]c4ccccc4c3CCN2C1`, with -12.4% (inactive); and `CO[C@H]1/C=C/CC[C@@H](S[C@@H]2O[C@H](CO)[C@@H](O)[C@H](O)[C@H]2O)CC(=O)O[C@@H](/C(C)=C/[C@H](C)C(=O)CCCC2CC(=O)NC(=O)C2)[C@@H](C)[C@@H]1O`, with 4.62% (inactive); and `C[C@]12CC[C@]3(C1)[C@H](CC2=O)CC(OC(=O)c1ccccc1)[C@H]1[C@@](CO)(C(=O)O)CCC[C@@]13C` (stereo not given in full), with -10% (inactive).
`CC1=CC[C@@]2(C[C@@H]1O)[C@@H](C(=O)O)CC[C@H]2C(C)C`: the “activity change” value was -7.43% (inactive).
Regarding `C=C1C(=O)C[C@H]2C[C@@H]1[C@]2(C)CCC=C(C)C`, the “activity change” value was 5.95% (inactive).
On the same count and under the same terms, then `CC12C[C@]3(O)O[C@@H](O1)[C@]1(COC(=O)c4ccccc4)[C@@H]3CC21OC1OC(CO)C(O)C(O)C1O` (stereo not given in full), with 5.24% (inactive); and `CC(=O)[C@@H]1[C@@H](O)C[C@H]2[C@]3(C)CC[C@H]4C(C)(C)CCC[C@]4(CO)[C@H]3C[C@H]3OC(=O)[C@@H]1[C@@]32C`, with -5.1% (inactive).
Still for that read-out and setting: then `C=C1C[C@@]23C=CC(=O)[C@@](C)(CCC(=O)Nc4c(O)ccc(C(=O)O)c4O)C2C[C@@H]1CC3` (stereo not given in full), with 2.31% (inactive); and `C=C1C[C@@]23C=CC(=O)[C@@](C)(CCCC(C)C(=O)O)[C@@H]2C[C@@H]1CC3` (stereo not given in full), with 1.99% (inactive).
On to `C[C@H]1C[C@@H]([C@@H]2CC[C@]34O[C@H](CC[C@@]35C[C@H](C)C(=O)O5)CN24)OC1=O`, for which the “activity change” value is 10.4% (inactive).
`COc1ccc(/C=C2\COc3cc(O)ccc3C2=O)cc1`: the Potency was 20.9 µM (active).
For `CC1C(=O)C23CCC1C[C@@]21O[C@H]2C(C)(C)C=CC(=O)[C@@]23COC1=O` (stereo not given in full), the “activity change” value was 4.8% (inactive).
On to `CC1(C)C=Cc2c(ccc3c2OC[C@@H](c2ccc(O)cc2O)C3)O1`, for which the Potency was 14.8 µM (active).
With `CCCCCC[C@H](CCCCC[C@@H](O)C(N)=O)OC(=O)[C@@H]1CC=CN1C(=O)c1ccccc1O`, the “activity change” value was -13.2% (inactive).
On to `O=C(OC1Cc2c(O)cc(O)cc2OC1c1cc(O)c(O)c(O)c1)c1cc(O)c(O)c(O)c1` (stereo not given), for which the “activity change” value was 6.73% (inactive).
For the compound `O=Cc1ccc2n1C[C@@]1(OC2)O[C@H](CO)[C@@H](O)[C@@H]1O`, the “activity change” value was 12.6% (inactive).
As to `CC[C@H](C)[C@H](NC(=O)C(Cc1ccc(O)cc1)NC(=O)C(Cc1c[nH]c2ccccc12)NC(=O)[C@H](C)N)C(=O)N1C(C(=O)NC(Cc2ccc(O)cc2)C(=O)O)CC2(c3ccc(O)cc3)c3ccccc3NC12` (stereo not given in full) (H-A[ξW][ξY]I[X4][ξY]-OH), the “activity change” value is 0.309% (inactive).
On the same count and under the same terms, then `CC(=O)NC[C@@H]1O[C@H](CC/C=C(C)/C(C)=C/C=O)[C@H](C)C[C@H]1O`, with 4.36% (inactive).
